Consider 40 molecules from PubChem BioAssay (NCATS).

Where “and” joins values, the source holds several entries; their conditions need not be identical. Identical values can stand only once. Results filed as inconclusive are left out. Entries that show only a call come without a potency. Calls of active or inactive are those of the source. Calls come from the whole dose curve; as a rule, active = well fitted inhibition curve with a large enough effect; inconclusive = small, poorly fitted or top-dose-only effect; inactive = no such curve, though single readings can be large or run the other way.
Potency is the fitted concentration of half-maximal effect.

The nature of this experiment: qHTS for Inhibitors of the Aldehyde Dehydrogenase Family (ALDH1A2, ALDH1A3, ALDH2, ALDH3A1) (AID 2061307). For potency: test system not described further here. Note: nearly all actives have a fitted effect of over 50% in size. Particulars: ALDH inhibition qHTS; series mostly up to 50.3 µM.
As to `COc1ccc(NC(=S)N=Nc2c(O)[nH]c3ccccc23)cc1`, the Potency entry is “inactive”.

Regarding `Cc1csc(-c2cccc(C(=O)Nc3ccc(F)c(F)c3F)c2)n1`, the Potency result is “inactive”.

Regarding `Cc1cc(Cl)ccc1-n1c(CCC(=O)O)ccc1-c1cccs1`, the Potency was 12.7 µM (active).

Turning to `O=C(Nc1nc2ccccc2c(=O)s1)c1ccc(F)cc1Cl`, the Potency result is “inactive”.

As for `Cc1ccc(NC(=O)Nc2cc3c(cc2N2CCCCC2)n(C)c(=O)n3C)cc1Cl`, the Potency is 3.55 µM (active) and 798 nM (active).

On to `OCCNc1nc(Nc2ccccc2O)nc(N2CCCC2)n1`, for which the Potency result is “inactive”.

As to `O=C(Cn1nc2c(cc1=O)CCCC2)Nc1nc(-c2ccc3c(c2)OCO3)cs1`, the Potency result is “inactive”.

For `O=[N+]([O-])c1cccnc1S(=O)(=O)c1ccccc1`, the Potency entry is “inactive”.

Consider `Cc1nnc(NCc2ccc(Cl)cc2)o1`, for which the Potency is 8.96 µM (active).

As for `CC(C)(C)CNc1ncnc2ccc(-c3ccc4c(c3)OCO4)cc12`, the Potency result is “inactive”.

On to `O=C(c1ccc(F)cc1)c1no[n+]([O-])c1C(=O)c1ccc(F)cc1`, for which the Potency is 12.7 µM (active).

As for `Cc1ccc(S(=O)(=O)Nc2ccc(O)c3ccccc23)c(C)c1`, the Potency is 14.2 µM (active).

For `CN(C)C(C(=O)N1CCN(c2ccc(C#N)cc2)CC1)c1ccccc1F` (stereo not given), the Potency result is “inactive”.

Regarding `CCOc1ccc(CNc2ccc3ccccc3c2)cc1`, the Potency is 2.83 µM (active).

For the molecule `NS(=O)(=O)c1ccc(Cc2cn(-c3nc(C(=O)O)cs3)c3ccccc23)cc1`, the Potency result was “inactive”.

Turning to `O=C1C(=O)N(Cc2ccccc2)c2ccccc21`, the Potency was 1.79 µM (active).

Regarding `Cc1n[nH]c(C)c1-n1c2c(cc(-c3nc(-c4ccc(Cl)cc4)cs3)c1=O)C(=O)CC(C)(C)C2`, the Potency result was “inactive”.

As to `CN(C)c1ccc(C(=O)Nc2nnc(C3=COCCO3)o2)cc1`, the Potency entry is “inactive”.

Turning to `COCCn1cc(NC(=O)CSC(C)C)ccc1=O`, the Potency result is “inactive”.

Consider `COc1ccc(-n2c(C)cc(C3=NNC(=NC4CC4)SC3)c2C)cc1`, for which the Potency is 4.49 µM (active).

As to `COc1ccc(OC)c(-n2c3c(cc(-c4nnn(-c5ccc(Cl)cc5)n4)c2=O)C(=O)CC(C)(C)C3)c1`, the Potency was 5.04 µM (active).

`CCOc1c(Cl)cc(CNc2ccc3[nH]c(=O)[nH]c3c2)cc1OC`: the Potency result is “inactive”.

In the case of `COc1cccc(N2CCN(c3ncnc4c3c(-c3ccccc3)cn4-c3cccc(C(F)(F)F)c3)CC2)c1`, the Potency result was “inactive”.

As for `CCCCn1cnc2cc(NCc3ccc(OCC)cc3)ccc21`, the Potency is 5.04 µM (active).

Consider `O=C(c1ccc(Cl)cc1)c1no[n+]([O-])c1C(=O)c1ccc(Cl)cc1`, for which the Potency was 7.98 µM (active).

On to `NC(=O)Cc1ccc(Nc2ncnc3c2cnn3-c2ccccc2)cc1`, for which the Potency result is “inactive”.

As for `CCN(CC)S(=O)(=O)c1ccc(NC(=O)c2ccc(CN3CCc4ccccc4C3)cc2)cc1`, the Potency result was “inactive”.

`O=c1cc(N2CCNCC2)nc2sc(-c3cccc(-c4ccsc4)c3)nn12`: the Potency is 6.31 µM (active).

Consider `CC/C=C\C/C=C\C/C=C\C/C=C\C/C=C\C/C=C\CCC(=O)NCCN(C)C`, for which the Potency entry was “inactive”.

For the molecule `O=C(Nc1nc2ccc(Cl)cc2s1)c1cc(=O)c2ccccc2o1`, the Potency entry was “inactive”.

Consider `O=C(NC1CCCc2c1cnn2-c1ccc(OCCOCCOCCNCCc2cn(-c3cc4ccc(O)cc4oc3=O)nn2)cc1)c1ccccn1` (stereo not given), for which the Potency result is “inactive”.

In the case of `COc1cc(O)c(C(CC(=O)N2CC(C)CC(C)C2)c2ccc(S(=O)(=O)N(C)C)cc2)c(OC)c1` (stereo not given), the Potency entry was “inactive”.

For `O=C(Nc1ccc(N2CCCCC2)nc1)c1cccs1`, the Potency is 5.04 µM (active).

Consider `Cc1ccc2nc(Nc3ccc(C(=O)O)cc3)[nH]c2c1`, for which the Potency is 12 µM (active).

`CCc1ccc(NC(=O)Cn2c(=O)n(-c3ccccc3)c(=O)c3ccc(C(=O)NCc4ccc5c(c4)OCO5)cc32)cc1`: the Potency entry is “inactive”.

As to `Nc1nc2c(s1)C(c1ccccc1)CC(=O)N2` (stereo not given), the Potency was 11.3 µM (active).

Regarding `Cc1cccc(Nc2nc(-c3ccccc3)c3cc(Cl)ccc3n2)c1`, the Potency is 12.6 µM (active).

For the molecule `COc1ccc(Nc2nc(N3CCCC3)nc(N3CCOCC3)n2)cc1`, the Potency entry is “inactive”.

With `CS(=O)(=O)c1nc(-c2ccc(Br)cc2)cs1`, the Potency result was “inactive”.

With `Cc1nn(CC(=O)N2CCN(c3cccc(C(F)(F)F)c3)CC2)c(=O)c2cc3sccc3n12`, the Potency entry was “inactive”.
